# Experimental data taken from PubChem BioAssay AID1159580 (chemical genetic matrix, 2015).
# Among all 5,500 compounds or so, about 2,000 (36%) were called active. Not shown: some 18% with an inconclusive outcome. No stated cut-off is given here; in the data, active means normalized growth mostly below about 0.91 (no sharp cut-off); inconclusive means no clear call, values can overlap the other calls; inactive means mostly above about 0.92. The list shows a part of the results.
# Test: chemical genetic growth profiling, strain panel (AID 1159580);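 further: tested at 20 µM; growth read once vehicle control cultures reached saturation at 30 °C; 1 = growth at the plate median or of vehicle wells; lower values mean less growth of the strain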
# Details: growth OD
structure (smiles),measurement,setting,value
O=c1oc2c(O)c(O)cc3c(=O)oc4c(O)c(O)cc1c4c23,normalized growth,"S. cerevisiae deletion strains, locus YJR075W, strain HOC1, hits give low values",0.684 (active)
same,normalized growth,"S. cerevisiae deletion strains, locus YKL009W, strain mrt4, hits give low values",0.978 (inactive)
same,normalized growth,"S. cerevisiae deletion strains, locus YKL068W, hits give low values",0.994 (inactive)
same,normalized growth,"S. cerevisiae deletion strains, locus YKL085W, strain MDH1 (second series), hits give low values",0.972 (inactive)
same,normalized growth,"S. cerevisiae deletion strains, locus YKL085W, strain MDH1, hits give low values",0.972 (inactive)
same,normalized growth,"S. cerevisiae deletion strains, locus YKL160W, strain elf1, hits give low values",0.82 (active)
same,normalized growth,"S. cerevisiae deletion strains, locus YKL190W, strain CNB1, hits give low values",0.712 (active)
same,normalized growth,"S. cerevisiae deletion strains, locus YKR001C, strain vps1, hits give low values",0.54 (active)
same,normalized growth,"S. cerevisiae deletion strains, locus YKR026C, strain gcn3, hits give low values",0.992 (inactive)
same,normalized growth,"S. cerevisiae deletion strains, locus YKR091W, strain srl3, hits give low values",0.924 (active)
same,normalized growth,"S. cerevisiae deletion strains, locus YLL001W, strain dnm1, hits give low values",0.747 (active)
same,normalized growth,"S. cerevisiae deletion strains, locus YLL026W, hits give low values",0.686 (active)
same,normalized growth,"S. cerevisiae deletion strains, locus YLL041C, strain sdh2, hits give low values",0.904 (active)
same,normalized growth,"S. cerevisiae deletion strains, locus YLR027C, strain aat2, hits give low values",0.772 (active)
same,normalized growth,"S. cerevisiae deletion strains, locus YLR039C, strain RIC1, hits give low values",0.407 (active)
same,normalized growth,"S. cerevisiae deletion strains, locus YLR058C, strain SHM2, hits give low values",0.578 (active)
same,normalized growth,"S. cerevisiae deletion strains, locus YLR102C, strain apc9, hits give low values",0.933 (inactive)
same,normalized growth,"S. cerevisiae deletion strains, locus YLR113W, strain HOG1, hits give low values",0.981 (inactive)
same,normalized growth,"S. cerevisiae deletion strains, locus YLR221C, strain rsa3, hits give low values",0.717 (active)
same,normalized growth,"S. cerevisiae deletion strains, locus YLR258W, strain gsy2, hits give low values",0.747 (active)
same,normalized growth,"S. cerevisiae deletion strains, locus YLR262C, strain YPT6 (second series), hits give low values",0.648 (active)
same,normalized growth,"S. cerevisiae deletion strains, locus YLR262C, strain YPT6, hits give low values",0.556 (active)
same,normalized growth,"S. cerevisiae deletion strains, locus YLR268W, strain sec22, hits give low values",0.356 (active)
same,normalized growth,"S. cerevisiae deletion strains, locus YLR320W, strain mms22, hits give low values",0.617 (active)
same,normalized growth,"S. cerevisiae deletion strains, locus YLR330W, strain CHS5, hits give low values",0.584 (active)
same,normalized growth,"S. cerevisiae deletion strains, locus YLR342W, strain FKS1 (second series), hits give low values",0.401 (active)
same,normalized growth,"S. cerevisiae deletion strains, locus YLR342W, strain FKS1, hits give low values",0.628 (active)
same,normalized growth,"S. cerevisiae deletion strains, locus YLR357W, strain rsc2, hits give low values",0.627 (active)
same,normalized growth,"S. cerevisiae deletion strains, locus YLR370C, strain arc18, hits give low values",0.422 (active)
same,normalized growth,"S. cerevisiae deletion strains, locus YLR371W, strain rom2, hits give low values",0.605 (active)
same,normalized growth,"S. cerevisiae deletion strains, locus YLR384C, strain iki3, hits give low values",0.724 (active)
same,normalized growth,"S. cerevisiae deletion strains, locus YLR418C, strain cdc73, hits give low values",0.366 (active)
same,normalized growth,"S. cerevisiae deletion strains, locus YML016C, strain PPZ1, hits give low values",0.626 (active)
same,normalized growth,"S. cerevisiae deletion strains, locus YML032C, strain rad52, hits give low values",0.66 (active)
same,normalized growth,"S. cerevisiae deletion strains, locus YML120C, strain ndi1, hits give low values",0.581 (active)
same,normalized growth,"S. cerevisiae deletion strains, locus YML124C, strain tub3, hits give low values",0.778 (active)
same,normalized growth,"S. cerevisiae deletion strains, locus YMR058W, strain fet3, hits give low values",0.848 (active)
same,normalized growth,"S. cerevisiae deletion strains, locus YMR078C, strain ctf18, hits give low values",0.875 (active)
same,normalized growth,"S. cerevisiae deletion strains, locus YMR125W, strain sto1, hits give low values",1 (inactive)
same,normalized growth,"S. cerevisiae deletion strains, locus YMR129W, hits give low values",0.886 (active)
same,normalized growth,"S. cerevisiae deletion strains, locus YMR205C, strain PFK2, hits give low values",0.685 (active)
same,normalized growth,"S. cerevisiae deletion strains, locus YMR223W, strain ubp8, hits give low values",0.612 (active)
same,normalized growth,"S. cerevisiae deletion strains, locus YMR231W, strain pep5, hits give low values",0.728 (active)
same,normalized growth,"S. cerevisiae deletion strains, locus YMR263W, strain SAP30, hits give low values",0.616 (active)
same,normalized growth,"S. cerevisiae deletion strains, locus YMR307W, strain GAS1, hits give low values",0.731 (inactive)
same,normalized growth,"S. cerevisiae deletion strains, locus YNL067W, strain RPL9B, hits give low values",0.572 (active)
same,normalized growth,"S. cerevisiae deletion strains, locus YNL071W, strain lat1, hits give low values",0.86 (active)
same,normalized growth,"S. cerevisiae deletion strains, locus YNL128W, strain TEP1, hits give low values",0.558 (active)
same,normalized growth,"S. cerevisiae deletion strains, locus YNL153C, strain GIM3, hits give low values",0.492 (active)
same,normalized growth,"S. cerevisiae deletion strains, locus YNL183C, strain NPR1, hits give low values",0.922 (inactive)
same,normalized growth,"S. cerevisiae deletion strains, locus YNL209W, strain ssb2, hits give low values",0.444 (active)
same,normalized growth,"S. cerevisiae deletion strains, locus YNL233W, strain BNI4, hits give low values",0.594 (active)
same,normalized growth,"S. cerevisiae deletion strains, locus YNL248C, strain rpa49, hits give low values",0.912 (inactive)
same,normalized growth,"S. cerevisiae deletion strains, locus YNL250W, strain rad50, hits give low values",0.947 (inactive)
same,normalized growth,"S. cerevisiae deletion strains, locus YNL271C, strain bni1, hits give low values",0.885 (active)
same,normalized growth,"S. cerevisiae deletion strains, locus YNL298W, strain CLA4, hits give low values",0.907 (active)
same,normalized growth,"S. cerevisiae deletion strains, locus YNL307C, strain MCK1, hits give low values",0.787 (active)
same,normalized growth,"S. cerevisiae deletion strains, locus YNL322C, strain KRE1 (second series), hits give low values",0.685 (active)
same,normalized growth,"S. cerevisiae deletion strains, locus YNR049C, strain mso1, hits give low values",0.896 (active)
same,normalized growth,"S. cerevisiae deletion strains, locus YNR052C, strain pop2, hits give low values",0.365 (active)
same,normalized growth,"S. cerevisiae deletion strains, locus YOL012C, strain htz1",0.268 (inactive)
same,normalized growth,"S. cerevisiae deletion strains, locus YOL147C, strain pex11, hits give low values",0.658 (active)
same,normalized growth,"S. cerevisiae deletion strains, locus YOR001W, strain rrp6, hits give low values",0.735 (active)
same,normalized growth,"S. cerevisiae deletion strains, locus YOR061W, strain CKA2, hits give low values",0.618 (active)
same,normalized growth,"S. cerevisiae deletion strains, locus YOR069W, strain VPS5, hits give low values",0.69 (active)
same,normalized growth,"S. cerevisiae deletion strains, locus YOR070C, strain gyp1, hits give low values",0.593 (active)
same,normalized growth,"S. cerevisiae deletion strains, locus YOR080W, strain dia2, hits give low values",0.638 (active)
same,normalized growth,"S. cerevisiae deletion strains, locus YOR083W, strain WHI5, hits give low values",0.717 (active)
same,normalized growth,"S. cerevisiae deletion strains, locus YOR106W, strain vam3, hits give low values",0.507 (active)
same,normalized growth,"S. cerevisiae deletion strains, locus YOR136W, strain idh2, hits give low values",0.796 (active)
same,normalized growth,"S. cerevisiae deletion strains, locus YOR144C, strain elg1, hits give low values",0.68 (active)
same,normalized growth,"S. cerevisiae deletion strains, locus YOR184W, strain ser1, hits give low values",0.538 (active)
same,normalized growth,"S. cerevisiae deletion strains, locus YOR231W, strain MKK1, hits give low values",0.972 (inactive)
same,normalized growth,"S. cerevisiae deletion strains, locus YOR265W, strain rbl2, hits give low values",0.771 (active)
same,normalized growth,"S. cerevisiae deletion strains, locus YOR270C, strain vph1, hits give low values",0.467 (active)
same,normalized growth,"S. cerevisiae deletion strains, locus YOR290C, strain snf2, hits give low values",0.167 (active)
same,normalized growth,"S. cerevisiae deletion strains, locus YOR316C, strain cot1, hits give low values",0.852 (active)
same,normalized growth,"S. cerevisiae deletion strains, locus YPL051W, strain arl3, hits give low values",0.627 (active)
same,normalized growth,"S. cerevisiae deletion strains, locus YPL055C, strain LGE1, hits give low values",0.624 (active)
same,normalized growth,"S. cerevisiae deletion strains, locus YPL078C, strain atp4, hits give low values",0.767 (active)
same,normalized growth,"S. cerevisiae deletion strains, locus YPL106C, strain sse1, hits give low values",0.809 (active)
same,normalized growth,"S. cerevisiae deletion strains, locus YPL240C, strain hsp82, hits give low values",0.864 (active)
same,normalized growth,"S. cerevisiae deletion strains, locus YPL241C, strain CIN2, hits give low values",0.816 (active)
same,normalized growth,"S. cerevisiae deletion strains, locus YPL256C, strain CLN2, hits give low values",1.01 (inactive)
same,normalized growth,"S. cerevisiae deletion strains, locus YPR119W, strain clb2, hits give low values",0.947 (inactive)
same,normalized growth,"S. cerevisiae deletion strains, locus YPR141C, strain kar3, hits give low values",0.987 (inactive)
same,normalized growth,"S. cerevisiae deletion strains, locus YPR163C, strain tif3, hits give low values",0.876 (active)
same,normalized growth,"S. cerevisiae deletion strains, locus YPR167C, strain met16, hits give low values",0.725 (active)
same,normalized growth,"S. cerevisiae deletion strains, strain wtn01, hits give low values",0.511 (active)
same,normalized growth,"S. cerevisiae strains, strain wild type, hits give low values",0.605 (active)
